Rab9 promoter act: qHTS Assay for Rab9 Promoter Activators; Huh7 Rab9 promoter-luciferase reporter, luminescence, 24 h; Potency, µM (doses to about 9.22 µM), actives largely listed as activators; AID 485297, 2010; 2.8% of 320,000 active; also: nearly all actives have a fitted effect of over 60% in size
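Cell-based reporter: Huh7 stable for Rab9 promoter-driven luciferase, plated in reduced-serum medium with 10% FBS at 1500 cells/well, compound-treated 24 h at 37 °C, luminescence read after 10 min reagent.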
ELG1 repair inh: qHTS screen for small molecules that inhibit ELG1-dependent DNA repair in human embryonic kidney (HEK293T) cells expressing luciferase-tagged ELG1; 2.3% of 330,000 active; HEK293T ELG1-luciferase reporter, luminescence, 16 h; DNA damage induced by 5-fluorouridine; Potency, µM (doses to about 46.1 µM), actives largely listed as inhibitors; also: nearly all actives have a fitted effect of over 55% in size
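DMSO vehicle served as the neutral condition. Each well held 2,000 cells given 5-fluorouridine plus compound; after 16 hr at 37 °C/5% CO2, ONE-Glo was added and luciferase measured 30 min later.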
NPC1 prom act: qHTS Assay for NPC1 Promoter Activators | Huh7 NPC1 promoter luciferase reporter, 24 h | Potency, µM (top dose mostly 9.22 µM), most hits filed as activators | 2.4% of 320,000 active; also: nearly all actives have a fitted effect of over 60% in size
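Luciferase expression driven by the NPC1 promoter was measured in stably transfected Huh7 cells after a 24 h compound incubation, using a luciferase reagent and a luminescence read.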
SMN2 splice up: qHTS Assay for Enhancers of SMN2 Splice Variant Expression | HEK293 SMN2-luciferase splicing reporter, luminescence, 30-36 h | Potency, µM (titrated, usually from 46.1 µM), actives largely listed as activators | 2.8% of 210,000 active; also: nearly all actives have a fitted effect of over 55% in size
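qHTS luciferase splicing reporter: luminescence rises when SMN2 exon 7 is included in transfected HEK293 cells. Compound exposure lasted 30-36 h at 37C, with 4.5 mM final sodium butyrate as control, followed by a ONE-Glo read.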
ELG1 genotoxic: qHTS screen for small molecules that induce genotoxicity in human embryonic kidney (HEK293T) cells expressing luciferase-tagged ELG1; 1.3% of 330,000 active; Potency, µM (highest dose often 46 µM), hits mostly activators; HEK293T ELG1-luciferase reporter, luminescence, 16 h; AID 504466, 2011; also: nearly all actives have a fitted effect of over 60% in size
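Genotoxicity was scored as increased ELG1-luciferase reporter signal, measured by ONE-Glo luminescence (30 min, room temperature). Compound or vehicle exposure of the HEK293T reporter cells lasted 16 hr at 37°C.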
FLuc modulator: qHTS profiling assay for firefly luciferase inhibitor/activator using purifed enzyme and Km concentrations of substrates (counterscreen for miR-21 project); 6.9% of 360,000 active; Luciferin 4-monooxygenase (Photinus pyralis), P08659; AID 588342, 2011; purified FLuc, Km substrates, luminescence inhibition; Potency, µM (titrated, usually from 57.5 µM), actives largely listed as inhibitors; also: nearly all actives have a fitted effect of over 55% in size
Target sequence (P08659 whole entry, looked up): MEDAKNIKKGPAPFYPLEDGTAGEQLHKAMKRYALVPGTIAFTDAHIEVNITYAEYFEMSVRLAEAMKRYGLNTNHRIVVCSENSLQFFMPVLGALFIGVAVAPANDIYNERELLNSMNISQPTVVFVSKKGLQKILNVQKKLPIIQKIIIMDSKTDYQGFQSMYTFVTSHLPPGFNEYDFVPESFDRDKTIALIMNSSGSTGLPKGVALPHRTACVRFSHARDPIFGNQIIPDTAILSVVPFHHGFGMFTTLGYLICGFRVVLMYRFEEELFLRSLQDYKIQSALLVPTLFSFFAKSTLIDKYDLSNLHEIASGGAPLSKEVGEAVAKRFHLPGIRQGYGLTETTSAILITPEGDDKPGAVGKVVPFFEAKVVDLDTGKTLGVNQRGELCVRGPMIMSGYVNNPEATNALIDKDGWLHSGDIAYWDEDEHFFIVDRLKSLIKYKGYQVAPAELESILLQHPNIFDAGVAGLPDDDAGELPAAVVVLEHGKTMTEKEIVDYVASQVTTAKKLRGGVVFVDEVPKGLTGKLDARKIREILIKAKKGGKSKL
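Purified P. pyralis luciferase (10nM final) with 10uM D-luciferin and 10uM ATP (Km levels) in 50mM Tris acetate pH 7.5, 10mM Mg acetate, 0.01% Tween-20, 0.05% BSA; qHTS 6-point titration, ~60 µM downward; luminescence read.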
Hits are given with their value; – = inactive; ? = inconclusive; · = no result given; [ ] = remark or other dose. Only some compounds are listed: those with a hit (about 9.3% of all), similar ones and a draw of the others. Calls follow the shape of the dose curve; as a rule, active = well fitted curve in the direction sought with a large enough effect; inconclusive = small, poorly fitted or top-dose-only effect, or another doubt; inactive = no such curve, though single readings can be large; an effect the other way counts as inactive or inconclusive.

SMILES	Rab9 promoter act	ELG1 repair inh	NPC1 prom act	SMN2 splice up	ELG1 genotoxic	FLuc modulator
CN(C)c1cccc(C(=O)NCC2CCCO2)c1 (centres undefined)	–	?	–	28µM	?	–
O=C(Nc1ccc(Cl)cc1)N(Cc1nc2ccccc2c(=O)[nH]1)Cc1cccs1	–	18.4µM	–	–	–	–
CC(C)(C)c1ccc(C(=O)Nc2ccc(F)cc2)s1	0.63µM	?	0.71µM	·	2.9µM	1.2µM
CN1CCN(S(=O)(=O)c2ccc3c(c2)OCCO3)CC1	–	–	–	–	–	–
O=c1oc(-c2cccc([N+](=O)[O-])c2)nc2ccccc12	–	–	–	·	–	?
COc1ccc(N2CCN(C(=O)CCCn3c(=S)[nH]c4cc5c(cc4c3=O)OCO5)CC2)cc1	–	20.6µM	–	–	–	–
O=C(NCC1CCCO1)c1cn(-c2ccccc2)nc1-c1ccc(F)cc1 (centres undefined)	–	–	–	·	–	11µM
CCc1cccc(C)c1Nc1c(-c2ccc(N3CCOCC3)cc2)nc2ncccn12	·	·	·	–	·	–
Cc1ccc(Nc2nc3c(s2)CCC3)c(C)c1	?	?	?	13µM	21µM	7.6µM
COc1cc(/C=N/NC(N)=S)cc(Br)c1OCc1ccccc1F	–	23.1µM	–	–	–	–
Cc1ccc(-n2c(N)c(-c3nc4ccccc4n3C)sc2=S)cc1	–	?	?	–	–	–
c1ccc2oc(SCc3cn4ccsc4n3)nc2c1	3.5µM	?	2.8µM	?	?	9.5µM
Cc1noc(C)c1-c1nc(CS(=O)(=O)c2ccccc2)no1	–	–	–	·	–	–
O=C(N/N=C\CCc1ccccc1)c1ccco1	–	–	–	?	–	–
CCCCC[C@H]1CN(C2CCCCC2)C(=O)[C@@H]1CC(=O)NCc1ccccc1	–	–	–	·	–	–
CCc1nc2cc3sc(CC)nc3cc2s1	2µM	?	3.5µM	·	9.2µM	8.5µM
O=S(=O)(Nc1ccc(-c2cn3ccccc3n2)cc1)c1ccccc1	–	?	–	·	?	13.5µM
Cc1ccc(C(=O)Nc2nnc(NC(=S)Nc3ccccc3)s2)cc1	–	?	–	·	–	19µM
O=C(Nc1ccc2c(c1)CCC2)c1ccc(F)c(S(=O)(=O)N2CCOCC2)c1	?	–	–	–[1.84 µM]	–	?
O=c1[nH][nH]c(=O)n1-c1ccccc1	–	–	–	·	–	–
CC1CCCCC1NC(=O)NC(=O)CCl (centres undefined)	–	20.6µM	–	–	–	–
O=C(NCc1cccnc1)c1nn(-c2ccccc2F)nc1CO	·	·	·	–	·	–
CC(/C=C\c1ccccc1)=C/C(=O)O	–	–	–	·	–	–
CCn1c(C)nc2cc(C(=O)NNC(=S)Nc3ccc(Cl)cc3)ccc21	–	–	–	·	–	?
CCOc1ccc(C(=O)N(Cc2nc(-c3cccc(C)c3)no2)C(C)C)cc1	·	·	·	·	·	–
SMILES	Rab9 promoter act	ELG1 repair inh	NPC1 prom act	SMN2 splice up	ELG1 genotoxic	FLuc modulator
O=C(COc1ccccc1O)Nc1ccccc1Cl	?	?	4µM	–	?	21µM
CCOC(=O)c1c(C(=O)OCC)c(C)n(CCc2ccc(OC)c(OC)c2)c1C	–	15µM	–	–	–	–
CCN(CC)S(=O)(=O)c1ccc(N2CCOCC2)c(NC(=O)C(=O)c2c(-c3ccccc3)cc3ccccn23)c1	–	?	–	–	–	–
CCOC(=O)N1CCC(N2CCN(S(=O)(=O)c3ccc4ccccc4c3)CC2)CC1	–	?	–	–	–	–
CCCCn1c(SCC(=O)N2CCCC2)nc2cc(S(N)(=O)=O)ccc21	–	–	–	–	–	–
Cc1nc(N2CCN(c3ccccn3)CC2)c2c(C)c(C(=O)Nc3ccc(Cl)cc3)sc2n1	–	8.2µM	–	·	–	–
O=C(O)c1cc(-c2ccc(Cl)s2)[nH]n1	–	–	–	·	–	?
O=C(NCC1CCCO1)c1nn2cccnc2c1Cl (centres undefined)	–	?	–	22.4µM	?	–
COc1cc(-c2nc(-c3cccc(C)c3)no2)cc(OC)c1OC	–	18µM	–	–	–	?
O=C(Cc1ccc(F)cc1)Nc1ccccc1N1CCCC1	–	–	–	·	–	–
CO/N=C/c1ccc(N2CCN(C(=O)c3ccc(C)cc3)CC2)c([N+](=O)[O-])c1	–	20.6µM	–	–	–	–
CCOc1ccc(NC(=O)c2sc3nc4c(cc3c2N)CCCCCC4)cc1	·	·	·	–	·	–
Cc1cc(C(=O)COC(=O)CC2Sc3ccccc3NC2=O)c(C)n1-c1ccccc1 (centres undefined)	–	–	–	–	–	6µM
CCOC(=O)C(=O)Nc1ccc(F)cc1	–	?	–	–	–	–
COc1ccc(C(=O)NCCn2cc(SCC(=O)NCC3CCCO3)c3ccccc32)cc1 (centres undefined)	–	–	–	·	–	–
Cc1cccc(S(=O)(=O)Nc2ccc(-c3cn4ccccc4n3)cc2)c1	?	–	–	?	–	16.9µM
Cc1nn(-c2ccccc2)c(C)c1/C=N/NC(=O)c1cc(O)cc(O)c1	–	–	–	·	–	19µM
Cn1cc(C(=O)N/N=C/c2cccs2)c2ccccc21	?	?	?	22.4µM	?	15.1µM
Fc1ccc(Nc2nc(N/N=C/c3ccco3)nc(N3CCCCC3)n2)cc1	–	?	–	–	–	27µM
O=C(CCc1ccccc1)NCc1ccc2c(c1)OCO2	–	–	–	·	–	–
COc1ccc(-c2cc(C(=O)Nc3cccc(Cl)c3)no2)cc1	1.12µM	?	1µM	·	1.83µM	0.757µM
CCOC(=O)c1cccc(NC(=O)c2ccc(NC(=O)C3CCCO3)cc2)c1 (centres undefined)	–	–	–	·	–	?
CN(C)c1ccc(/C=N/NC(=O)c2ccc3nc[nH]c3c2)cc1	–	?	–	·	–	13.5µM
O=C1C(Cl)=C(NC(=O)c2ccccc2)C(=O)C(Cl)=C1NC(=O)c1ccccc1	–	–	–	·	–	?
CCOc1ccc(/C=C/C(=O)c2c(O)cc(C)oc2=O)cc1	?	?	?	·	–	6.7µM

Screens (PubChem)
